A selection: hits, their analogues and other compounds. The true share with any hit is near 4.2%.
ALOX12 inh: Primary qHTS assay for inhibitors of human arachidonate 12S-lipoxygenase (ALOX12): Round 2 | Polyunsaturated fatty acid lipoxygenase ALOX12 (Homo sapiens), P18054 | purified 12hLO, xylenol orange hydroperoxide absorbance | Potency, µM (highest dose often 108 µM), inactives show at the highest dose activity change, negative = inhibition, actives largely listed as inhibitors | 1.1% of 580,000 active | AID 1671190, 2021
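Purified human 12hLO (150 nM final) in 25 mM Hepes, 0.01% Triton X-100, pH 7.0 was preincubated 15 min at room temperature with compound. Then 40 uM arachidonic acid was added, 30 min. Hydroperoxide was read by Fe-XO absorbance ratio 573/405 nm.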
PLK1 PBD inh: qHTS for Inhibitors of PLK1-PDB (polo-like kinase 1 - polo-box domain): Primary Screen; AID 720504, 2013; 2.8% of 360,000 active; Potency, µM, without a hit: max response, negative = inhibition, actives largely listed as inhibitors; Plk1 PBD binding of FITC phosphopeptide, fluorescence polarization; also: series mostly up to about 57 µM; nearly all actives have a fitted effect of over 65% in size
Sfp inh: qHTS Assay for Inhibitors of Bacillus subtilis Sfp phosphopantetheinyl transferase (PPTase); 3.5% of 310,000 active; 4'-phosphopantetheinyl transferase ffp (Bacillus subtilis), Q9F4F7; AID 1490, 2009; Potency, µM, for the others: largest response in the series, negative = inhibition, hits mostly inhibitors; Biochemical Sfp PPTase activity, qHTS;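 also: the enzyme is Sfp with the accession as filed and its product quenches rhodamine fluorescence; 0% = enzyme reaction without inhibitor and -100% = no enzyme wells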
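Fluorescence-quenching assay: 15 nM Sfp-PPTase preincubated 15 min at room temperature with compound, then 5 uM rhodamine-CoA and 12.5 uM BHQ-2-labelled YbbR peptide added. Fluorescence (ex 525/em 598 nm) read at start and after 30 min; difference gives rate.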
VDR inh: Inhibitors of the vitamin D receptor (VDR): qHTS | Vitamin D3 receptor (Homo sapiens), P11473 | VDR-SRC2-3 peptide fluorescence polarization, 2 h | Potency, µM, for the others: max response, negative = inhibition, usual class: inhibitors | 0.93% of 400,000 active
Target sequence (P11473 whole entry, looked up): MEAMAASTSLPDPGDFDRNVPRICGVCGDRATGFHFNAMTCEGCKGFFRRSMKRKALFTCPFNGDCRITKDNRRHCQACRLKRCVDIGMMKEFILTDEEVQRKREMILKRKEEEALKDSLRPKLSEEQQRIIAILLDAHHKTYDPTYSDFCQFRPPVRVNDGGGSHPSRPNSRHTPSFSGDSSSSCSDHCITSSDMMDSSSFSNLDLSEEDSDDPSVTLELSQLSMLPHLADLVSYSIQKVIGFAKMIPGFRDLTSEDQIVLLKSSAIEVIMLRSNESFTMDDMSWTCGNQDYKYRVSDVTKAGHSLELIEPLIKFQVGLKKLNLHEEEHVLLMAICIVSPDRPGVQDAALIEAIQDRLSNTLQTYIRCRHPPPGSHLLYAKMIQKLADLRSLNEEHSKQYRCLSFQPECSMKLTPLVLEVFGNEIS
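After 23 nl compound addition and a short centrifugation, plates sat for 2 hours at ambient temperature; polarization of fluorescence then indicated loss of VDR binding to peptide SRC2-3.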
An asterisk follows results filed as active. Calls follow the shape of the dose curve; as a rule, active = well fitted curve in the direction sought with a large enough effect; inconclusive = small, poorly fitted or top-dose-only effect, or another doubt; inactive = no such curve, though single readings can be large; an effect the other way counts as inactive or inconclusive. Unless noted, % is scaled to controls: 0 for no effect and ±100 for the full control effect; potency is read from the fitted curve at half-maximal effect.

COc1ccc(N=C2C(=Nc3ccc(OC)cc3)N(c3ccc(OC)cc3)C(=S)N2C(=O)c2ccc(OC)cc2)cc1 was read as ALOX12 inh inconclusive, PLK1 PBD inh -9.2%, Sfp inh -24.6% and VDR inh inconclusive.
Screening CSc1cccc(NC(=O)C2CCCN(S(=O)(=O)c3ccc(F)cc3)C2)c1 (configuration not stated) returned ALOX12 inh 0.0%, PLK1 PBD inh -5.6%, Sfp inh 16.9% and VDR inh 13.6%.
CCOC(=O)c1scc(-c2ccccc2)c1S(=O)(=O)Nc1cc(OC)cc(OC)c1 was read as ALOX12 inh 0.0% and VDR inh -9.8%.
Screening Cc1nc(N2CCN(c3ccccc3)CC2)nc2c1C(=O)CCC2 returned ALOX12 inh inconclusive, PLK1 PBD inh -7.1%, Sfp inh -3.1% and VDR inh 12.9%.
CN(C)Cc1cnc2ccc(Cl)cn12 was read as ALOX12 inh 0.0%, PLK1 PBD inh -1.5%, Sfp inh 10.3% and VDR inh 7.5%.
For COc1cccc(C(=O)COC(=O)c2n[nH]c(=O)c3ccccc23)c1 the results were ALOX12 inh -7.9%, PLK1 PBD inh -7.0%, Sfp inh 12.8% and VDR inh -7.0%.
Screening CC(C)N1CCN(S(=O)(=O)c2ccc3ccccc3c2)CC1 returned ALOX12 inh 0.794µM*, PLK1 PBD inh -5.2%, Sfp inh inconclusive and VDR inh -23.0%.
For Cc1ccc(CCNC(=O)C23CN(Cc4ccccc4)CC2C(c2ccc([N+](=O)[O-])cc2)=NO3)cc1 (configuration not stated) the results were ALOX12 inh inconclusive, PLK1 PBD inh -14.5%, Sfp inh 10µM* and VDR inh -19.7%.
`O=C1[C@H]2[C@@H](c3ccccc3)N[C@]3(CCCN(Cc4ccc(Cl)cc4)C3=O)[C@H]2C(=O)N1Cc1ccccc1` gave ALOX12 inh 7.94µM* and PLK1 PBD inh -1.1%.
For CC(C)Oc1ccc(OCCn2c(=S)[nH]c3c(N)ncnc32)cc1 the results were ALOX12 inh 44.7µM*, PLK1 PBD inh 10.6µM*, Sfp inh 50.1µM* and VDR inh -1.0%.
Screening COc1ccc(-c2cn(CCC(=O)NCc3ccc(C)cc3)c(-c3ccncc3)n2)cc1 returned ALOX12 inh 7.1%, PLK1 PBD inh -8.3%, Sfp inh 3.3% and VDR inh -22.1%.
`OC(CNCC(c1ccc(Cl)cc1Cl)c1c[nH]c2ccccc12)c1ccccc1` (configuration not stated) gave ALOX12 inh inconclusive, PLK1 PBD inh -3.0%, Sfp inh 50.1µM* and VDR inh 1.8%.
Screening O=C(NC(NNc1ccc([N+](=O)[O-])cc1)(C(F)(F)F)C(F)(F)F)c1ccccc1Cl returned ALOX12 inh inconclusive, PLK1 PBD inh inconclusive, Sfp inh -17.5% and VDR inh 79.4µM*.
For CCN1CCN(CCNC(=O)c2ccc3c(c2)N(Cc2ccc(F)cc2)C(=O)/C(=C/c2ccccc2)S3)CC1 the results were ALOX12 inh 24.2%, PLK1 PBD inh 6.6%, Sfp inh 50.1µM* and VDR inh -2.7%.
